Assay outcomes (PubChem BioAssay)
Most compounds without a hit are left out; they make up all but 2.5% or so of the library.
Pol beta inh: inhibitors of human DNA polymerase beta. Pol beta primer extension/strand displacement, fluorescence kinetic. Potency, µM (doses to about 114 µM), for inactives: at the top dose activity change, negative = inhibition, usual class: inhibitors. 340,000 tested, 1.3% active. AID 485314. P06746; further: potency means the concentration at half of the fitted maximal effect; on the % scale 0 is the no-effect control and ±100 the full control effect
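Pol beta (10 nM) was preincubated with compound for 15 min at room temperature. The reaction was then started with 50 nM substrate and read immediately and after a further 10 min at room temperature.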
Pol eta inh-1: blocks human DNA polymerase eta activity. Q9Y253. recombinant Pol eta, fluorescent DNA replication assay. Potency, µM (doses to about 114 µM), for inactives: at the top dose activity change, negative = inhibition, actives largely listed as inhibitors. 390,000 tested, 1.2% active; further: potency means the concentration at half of the fitted maximal effect; on the % scale 0 is the no-effect control and ±100 the full control effect
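Pol eta at 10 nM preincubated with compounds 15 min at room temperature; reaction started with fluorescent substrate (50 nM final) and read kinetically at 0 and 10 min.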
Pol kappa inh-1: DNA polymerase kappa (human) inhibition | Potency, µM (series often up to 107 µM), inactives show at the top dose activity, negative = inhibition, hits mostly inhibitors | purified Pol kappa, fluorescent DNA synthesis assay, 10 min | 400,000 tested, 0.53% active | AID 588579; further: potency means the concentration at half of the fitted maximal effect; on the % scale 0 is the no-effect control and ±100 the full control effect
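Readout: fluorescence, taken kinetically at 0 and 10 min. Conditions: 10 nM Pol kappa, 15 min RT compound preincubation, 50 nM substrate final. Controls: enzyme-free buffer wells.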
POLI inh: blocks human DNA polymerase iota activity; Q9UNA4; Pol iota fluorescent replication assay, 10 min; Potency, µM (doses to about 115 µM), without a hit: top-dose activity, negative = inhibition, usual class: inhibitors; 390,000 tested, 1% active; further: potency means the concentration at half of the fitted maximal effect
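Fluorescent replication assay read twice, at 0 min and 10 min after adding 50 nM (final) substrate. Enzyme (10 nM) and compounds were first incubated 15 min at room temperature; enzyme-free buffer wells were negative controls.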
L3MBTL1 inh: blocks human L3MBTL1. 230,000 tested, 0.66% active. Q9Y468. Potency, µM (doses to about 57.1 µM), without a hit: at the top dose activity, negative = inhibition, actives largely listed as inhibitors. AlphaScreen L3MBTL1–H3K9me1 peptide binding; further: potency means the concentration at half of the fitted maximal effect; on the % scale 0 is the no-effect control and ±100 the full control effect; nearly all actives have a fitted effect of over 60% in size
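AlphaScreen proximity signal between nickel-chelate acceptor and streptavidin donor beads (final 10 ug/mL) reports binding of 50 nM L3MBTL1 to 75 nM biotin-H3 K9me1 peptide; complex incubated with compounds 30 min at room temperature; cefsulodin titration as control.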
APE1 inh-1: blocks human APE1 abasic DNA cleavage; P27695; Potency, µM (top dose mostly 65.8 µM), for the others: top-dose activity change, negative = inhibition, hits mostly inhibitors; recombinant APE1, TAMRA/BHQ-2 abasic DNA cleavage fluorescence; AID 2517; 350,000 tested, 0.35% active;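 further: potency means the concentration at half of the fitted maximal effect; plate controls were vehicle for no effect and reference inhibitor for full effect; nearly all actives have a fitted effect of over 55% in size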
Target sequence (P27695 whole entry, looked up): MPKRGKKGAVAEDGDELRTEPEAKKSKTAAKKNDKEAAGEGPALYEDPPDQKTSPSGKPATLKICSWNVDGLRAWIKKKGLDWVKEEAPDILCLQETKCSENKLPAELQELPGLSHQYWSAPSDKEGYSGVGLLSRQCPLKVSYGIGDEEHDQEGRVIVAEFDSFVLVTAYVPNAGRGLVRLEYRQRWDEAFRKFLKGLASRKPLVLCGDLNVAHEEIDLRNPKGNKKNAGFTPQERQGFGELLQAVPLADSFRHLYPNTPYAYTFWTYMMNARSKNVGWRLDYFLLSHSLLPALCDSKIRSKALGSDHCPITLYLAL
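Endonuclease cleavage of a quenched abasic-site DNA duplex (50 nM) by APE1 (0.75 nM) was tracked by TAMRA dequenching. Compounds were preincubated with enzyme 15 min at room temperature; data normalized to buffer-only and DMSO wells plus NSC13755 control.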
APE1 dye cs: DNA dye displacement counter-screen activity | Potency, µM (doses to about 28.5 µM), without a hit: at the top dose activity change, negative = inhibition, usual class: inhibitors | shares compounds with APE1 inh-1 | DNA fluorescent dye displacement counterscreen, fluorescence | AID 2564 | 480 tested, 7% active;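 further: loss of thiazole orange fluorescence as the dye is displaced from duplex DNA; potency means the concentration at half of the fitted maximal effect; 0% = ThO with dsDNA and no compound and -100% = ThO without dsDNA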
EndoIV counter: blocks E. coli endonuclease IV DNA cleavage; shares compounds with APE1 inh-1; E. coli Endo IV, fluorogenic AP-site DNA cleavage; Potency, µM (highest dose often 27.1 µM), for the others: at the top dose activity change, negative = inhibition, most hits filed as inhibitors; 560 tested, 4% active; AID 2565;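 further: potency means the concentration at half of the fitted maximal effect; plate controls were uninhibited enzyme wells for no effect and no enzyme buffer wells for full effect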
APE1 inh-2: APE1 (human) endonuclease inhibition, confirmation | shares compounds with APE1 inh-1 | Potency, µM (titrated, usually from 57.1 µM), for the others: at the highest dose activity change, negative = inhibition, usual class: inhibitors | purified APE1, fluorogenic abasic-site DNA cleavage | AID 2572 | 750 tested, 44% active; further: potency means the concentration at half of the fitted maximal effect; on the % scale 0 is the no-effect control and ±100 the full control effect; nearly all actives have a fitted effect of over 30% in size
APE1 FP: displaces DNA from human APE1 in FP assay; shares compounds with APE1 inh-1; APE1 binding to TAMRA-labelled double-stranded DNA, fluorescence polarization displacement; Potency, µM (top dose mostly 28.5 µM), inactives show top-dose activity, negative = inhibition, most hits filed as inhibitors; 480 tested, 7% active; AID 2573; further: potency means the concentration at half of the fitted maximal effect; on the % scale 0 is the no-effect control and ±100 the full control effect
PGK validate: blocks T. brucei phosphoglycerate kinase; shares compounds with Pol kappa inh-1; Potency, µM (top dose mostly 57.5 µM), inactives show at the top dose activity change, negative = inhibition, most hits filed as inhibitors; 500 tested, 79% active; TbPGK coupled GAPDH assay, Kinase-Glo luminescence; further: potency means the concentration at half of the fitted maximal effect; on the % scale 0 is the no-effect control and ±100 the full control effect; nearly all actives have a fitted effect of over 65% in size
Target sequence (P07378 whole entry, looked up): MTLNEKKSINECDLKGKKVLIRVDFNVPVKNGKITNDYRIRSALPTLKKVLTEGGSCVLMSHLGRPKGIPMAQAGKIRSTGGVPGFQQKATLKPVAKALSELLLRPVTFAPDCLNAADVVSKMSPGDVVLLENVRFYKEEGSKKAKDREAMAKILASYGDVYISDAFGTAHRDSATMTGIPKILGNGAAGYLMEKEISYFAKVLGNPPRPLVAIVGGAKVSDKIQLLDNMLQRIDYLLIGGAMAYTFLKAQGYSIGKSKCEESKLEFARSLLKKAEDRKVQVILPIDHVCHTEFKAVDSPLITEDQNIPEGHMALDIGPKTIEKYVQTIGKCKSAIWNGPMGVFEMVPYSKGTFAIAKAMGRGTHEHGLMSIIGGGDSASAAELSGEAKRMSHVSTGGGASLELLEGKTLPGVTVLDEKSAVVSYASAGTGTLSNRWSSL
Pol iota confirm: Confirm cherry-picked inhibitors of human polymerase iota. shares compounds with Pol kappa inh-1. Pol iota primer extension, TAMRA/BHQ fluorescence. Potency, µM, hits mostly inhibitors. 1,500 tested, 77% active. AID 720496; further: potency means the concentration at half of the fitted maximal effect
GALK inh confirm: confirmation of human galactokinase (GALK) inhibitors; shares compounds with Pol eta inh-1; purified GALK, Kinase-Glo ATP depletion luminescence; Potency, µM (top dose mostly 115 µM), without a hit: at the highest dose activity, negative = inhibition, most hits filed as inhibitors; 150 tested, 70% active; AID 2015
Redox cycling: counter-screen for GALK inhibitors: redox cycling H2O2 generation | AID 2035 | shares compounds with Pol eta inh-1 | Potency, µM (highest dose often 115 µM), for the others: at the highest dose activity change, negative = H2O2 signal, most hits filed as inhibitors | 150 tested, 40% active | Phenol red-HRP H2O2 redox cycling, absorbance 600 nm
HEK293 viability: HEK-293 cytotoxicity, GALK inhibitor secondary | shares compounds with Pol eta inh-1 | Potency, µM (series often up to 46.1 µM), inactives show top-dose activity change, negative = cytotoxicity, actives largely listed as inhibitors | HEK-293 viability, ATP luminescence (CellTiter-Glo), 24/48 h | 170 tested, 10% active; further: potency means the concentration at half of the fitted maximal effect; on the % scale 0 is the no-effect control and ±100 the full control effect
Pol kappa inh-2: Pol kappa (human) inhibition, cherry-pick confirmation; shares compounds with Pol eta inh-1; purified Pol-kappa, fluorescent strand-displacement substrate; Potency, µM, hits mostly inhibitors; 920 tested, 76% active; AID 720501; further: potency means the concentration at half of the fitted maximal effect
Pol eta inh-2: confirmation of human DNA polymerase eta inhibitors; Potency, µM, most hits filed as inhibitors; Pol eta primer extension, TAMRA/BHQ fluorescence, 10 min; shares compounds with Pol eta inh-1; AID 720502; 2,600 tested, 64% active; further: potency means the concentration at half of the fitted maximal effect
* hit, by the source's call; ? = inconclusive; . = no result given; [ ] = dose if it differs, or a comment. The call rests on the fitted dose curve; in most records, active means well fitted curve in the direction sought with a large enough effect; inconclusive means small, poorly fitted or top-dose-only effect, or another doubt; inactive means no such curve, though single readings can be large; an effect the other way counts as inactive or inconclusive.

SMILES	Pol beta inh	Pol eta inh-1	Pol kappa inh-1	POLI inh	L3MBTL1 inh	APE1 inh-1	APE1 dye cs	EndoIV counter	APE1 inh-2	APE1 FP	Pol iota confirm	Pol eta inh-2	others
Nc1ccn([C@@H]2O[C@H](CO)[C@@H](O)C2O)c(=O)n1 (stereo partly drawn)	-1%	-10%	2%[60.1 µM]	31%	.	-3%	-3%[57.1 µM]	22%[57.1 µM]	-6%	7%[57.1 µM]	.	.
Cc1ccc(C(=O)O/N=C(\N)c2ccccn2)cc1C	25%	6%	-1%	93%	-1%	27%	.	.	.	.	.	.
CCOc1cc(/C=N/Nc2cc(C)nc(-n3nc(C)cc3C)n2)ccc1O	-2%	-1%	-27%	13%	?	3%	.	.	-22%	.	.	.
CC1OC(OCC2OC(Oc3c(-c4ccc(O)cc4)oc4cc(O)cc(O)c4c3=O)C(O)C(O)C2O)C(O)C(O)C1O (stereo not drawn)	?	10µM*	28µM*	?	14µM*	3.5µM*	?	0%	3.2µM*	-1%	42*	60*	PGK validate=5.2µM*
COCCCNc1c2c3c(cccc3[nH]c1=O)C(=O)c1ccccc1-2	25µM*	?	?	?	.	?	.	13µM*	?	4µM*	?	?	Pol kappa inh-2=?
Nc1ccc(NC(=O)c2ccc(C(=O)Nc3ccc(N)cc3)cc2)cc1	?	-21%	7%	4%	-1%	0%	.	.	?	.	.	.
O=C1C=CC2=C3c4cc(O)c(O)cc4CC3(O)COC2=C1O (stereo not drawn)	.	0.79µM*	1.1µM*	1.3µM*	.	0.11µM*	?	70%[57.1 µM]	1.4µM*	18µM*	.	.	PGK validate=0.58µM*;GALK inh confirm=21µM*;Redox cycling=-3%;HEK293 viability=-7%
C/C=C1\[C@H]2C=C(C)C[C@]1(N)c1ccc(=O)[nH]c1C2	.	.	.	.	.	2%	.	.	.	.	.	.
Cc1ccc(NC(=O)CN2C(=O)S/C(=C/c3ccc(O)c([N+](=O)[O-])c3)C2=O)cc1C	89µM*	45µM*	50µM*	20µM*	25µM*	?	.	.	?	.	34*	?	Pol kappa inh-2=60*
O=C(C1CCCCC1)N(CCN1CCN(c2ccccc2CO)CC1)c1ccccn1	.	.	4%[19.4 µM]	.	.	-2%	.	.	.	.	.	.
Cc1ccc(NC(=O)CCn2cnc3cc(C)c(C)cc32)cc1	-6%	-16%	13%	24%	13%	6%	.	.	.	.	.	.
O=C(O)c1nn(CCOc2cccc(Br)c2)c(=O)c2ccccc12	-1%	-23%	-2%	57%	.	22%	.	.	.	.	.	.
COc1cc(NS(=O)(=O)c2c(C(=O)N3CCOCC3)c(C)n(C)c2C)cc(OC)c1OC	11%	-18%	-1%	-18%	.	51%	.	.	.	.	.	.
O=C(O)c1ccc(COc2ccccc2/C=C2/NC(=O)N(c3cccc(Cl)c3)C2=O)cc1	25µM*	10µM*	40µM*	28µM*	-6%	?	.	.	16µM*	.	34*	34*	Pol kappa inh-2=19*
COC(=O)c1ccccc1NC(=O)CCn1c(=O)c2cccn2c2cccnc21	31%	-11%	-6%	5%	.	.	.	.	.	.	.	.
Cc1ccc(NC(=O)Cn2c(O)c(N=NC(=O)c3cc4ccccc4cc3O)c3ccccc32)cc1	?	?	-29%	?	-7%	?	.	.	.	.	.	.
CCN(c1ccccc1)S(=O)(=O)c1cc(C(=O)O)ccc1C	13µM*	13µM*	-30%	?	?	16µM*	.	.	32µM*	.	7.5*	9.5*	Pol kappa inh-2=5.3*
Cc1cc(N)n(-c2ccc(Oc3ccccc3)c(S(=O)(=O)O)c2)n1	14µM*	18µM*	?	?	?	35µM*	-4%	2%	?	12%	.	.	Pol kappa inh-2=?
